# Data as given in the supplement of paper PMC4466140.
# How the values were obtained:
# Assay in all cases: SPOT peptide array binding signal intensity (averaged, normalized) (arbitrary units (background-subtracted, floor 0; scale differs between SH3 domains)); higher = stronger binding of the SH3 domain to the peptide
# AgAbp1 = molecular target: AgAbp1
# In short: (§1)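 GST-fused SH3 domains, from four yeast species, were produced in E. coli BL21(DE3) and captured on glutathione Sepharose. Membranes of cellulose carrying synthetic 15-mer peptides, in which cysteines had been replaced by serines, were exposed to each domain at 10 μg/ml overnight at 4°C in TBS-based blocking buffer. After anti-GST antibody, an HRP anti-mouse secondary and luminol, spots were imaged and quantified using Genespotter. Binding signal is normalized and background-subtracted spot intensity, averaged over replicates, in arbitrary units that differ between domains.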
# AgBbc1 = molecular target: AgBbc1
# In short: as §1
# AgBem1-D1 = molecular target: AgBem1-D1
# In short: as §1
# AgBzz1-D1 = molecular target: AgBzz1-D1
# In short: as §1
# AgBzz1-D2 = molecular target: AgBzz1-D2
# In short: as §1
# AgCyk3 = molecular target: AgCyk3
# In short: as §1
# AgFus1 = molecular target: AgFus1
# In short: as §1
# AgHof1 = molecular target: AgHof1
# In short: as §1
# AgHse1 = molecular target: AgHse1
# In short: as §1
# AgLsb1 = molecular target: AgLsb1
# In short: as §1
# AgLsb4 = molecular target: AgLsb4
# In short: as §1
# AgMyo5 = molecular target: AgMyo5
# In short: as §1
# AgNbp2 = molecular target: AgNbp2
# In short: as §1
# AgRvs167 = molecular target: AgRvs167
# In short: as §1
# AgSho1 = molecular target: AgSho1
# In short: as §1
# AgSla1-D1-D2 = molecular target: AgSla1-D1-D2
# In short: as §1
# AgSla1-D3 = molecular target: AgSla1-D3
# In short: as §1
# CaAbp1-D1 = molecular target: CaAbp1-D1
# In short: as §1
# CaAbp1-D2 = molecular target: CaAbp1-D2
# In short: as §1
# CaBbc1 = molecular target: CaBbc1
# In short: as §1
# CaBem1-D1 = molecular target: CaBem1-D1
# In short: as §1
# CaBzz1-D1 = molecular target: CaBzz1-D1
# In short: as §1
# CaBzz1-D2 = molecular target: CaBzz1-D2
# In short: as §1
# CaCyk3 = molecular target: CaCyk3
# In short: as §1
# CaFus1 = molecular target: CaFus1
# In short: as §1
# CaHof1 = molecular target: CaHof1
# In short: as §1
# CaHse1 = molecular target: CaHse1
# In short: as §1
# CaLsb1 = molecular target: CaLsb1
# In short: as §1
# CaLsb4 = molecular target: CaLsb4
# In short: as §1
# CaMyo5 = molecular target: CaMyo5
# In short: as §1
# CaNbp2 = molecular target: CaNbp2
# In short: as §1
# CaRvs167 = molecular target: CaRvs167
# In short: as §1
# CaRvs167-3 = molecular target: CaRvs167-3
# In short: as §1
# CaSho1 = molecular target: CaSho1
# In short: as §1
# CaSla1-D1-D2 = molecular target: CaSla1-D1-D2
# In short: as §1
# CaSla1-D3 = molecular target: CaSla1-D3
# In short: as §1
# ScAbp1 = molecular target: ScAbp1
# In short: as §1
# ScBbc1 = molecular target: ScBbc1
# In short: as §1
# ScBem1-D1 = molecular target: ScBem1-D1
# In short: as §1
# ScBzz1-D1 = molecular target: ScBzz1-D1
# In short: as §1
# ScBzz1-D2 = molecular target: ScBzz1-D2
# In short: as §1
# ScCyk3 = molecular target: ScCyk3
# In short: as §1
# ScFus1 = molecular target: ScFus1
# In short: as §1
# ScHof1 = molecular target: ScHof1
# In short: as §1
# ScHse1 = molecular target: ScHse1
# In short: as §1
# ScLsb1 = molecular target: ScLsb1
# In short: as §1
# ScLsb2 = molecular target: ScLsb2
# In short: as §1
# ScLsb3 = molecular target: ScLsb3
# In short: as §1
# ScLsb4 = molecular target: ScLsb4
# In short: as §1
# ScMyo3 = molecular target: ScMyo3
# In short: as §1
# ScMyo5 = molecular target: ScMyo5
# In short: as §1
# ScNbp2 = molecular target: ScNbp2
# In short: as §1
# ScPex13 = molecular target: ScPex13
# In short: as §1
# ScRvs167 = molecular target: ScRvs167
# In short: as §1
# ScSho1 = molecular target: ScSho1
# In short: as §1
# ScSla1-D1-D2 = molecular target: ScSla1-D1-D2
# In short: as §1
# ScSla1-D3 = molecular target: ScSla1-D3
# In short: as §1
# SpAbp1-D1 = molecular target: SpAbp1-D1
# In short: as §1
# SpBbc1 = molecular target: SpBbc1
# In short: as §1
# SpBzz1-D1 = molecular target: SpBzz1-D1
# In short: as §1
# SpBzz1-D2 = molecular target: SpBzz1-D2
# In short: as §1
# SpCyk3 = molecular target: SpCyk3
# In short: as §1
# SpHof1 = molecular target: SpHof1
# In short: as §1
# SpHof1-2 = molecular target: SpHof1-2
# In short: as §1
# SpHof1-3 = molecular target: SpHof1-3
# In short: as §1
# SpHse1 = molecular target: SpHse1
# In short: as §1
# SpLsb1 = molecular target: SpLsb1
# In short: as §1
# SpLsb4 = molecular target: SpLsb4
# In short: as §1
# SpMyo1 = molecular target: SpMyo1
# In short: as §1
# SpNbp2 = molecular target: SpNbp2
# In short: as §1
# SpPex13 = molecular target: SpPex13
# In short: as §1
# SpRvs167 = molecular target: SpRvs167
# In short: as §1
# SpSla1-D1-D2 = molecular target: SpSla1-D1-D2
# In short: as §1
# SpSla1-D3 = molecular target: SpSla1-D3
# In short: as §1
binder,measurement,setting,value
NFKRLLPRDPSEKSS,SPOT peptide array binding signal intensity,AgAbp1,1
same,SPOT peptide array binding signal intensity,AgBbc1,0.75
same,SPOT peptide array binding signal intensity,AgBem1-D1,105
same,SPOT peptide array binding signal intensity,AgBzz1-D1,6
same,SPOT peptide array binding signal intensity,AgBzz1-D2,35
same,SPOT peptide array binding signal intensity,AgCyk3,0.5
same,SPOT peptide array binding signal intensity,AgFus1,311
same,SPOT peptide array binding signal intensity,AgHof1,32
same,SPOT peptide array binding signal intensity,AgHse1,2610
same,SPOT peptide array binding signal intensity,AgLsb1,2.5
same,SPOT peptide array binding signal intensity,AgLsb4,50
same,SPOT peptide array binding signal intensity,AgMyo5,1
same,SPOT peptide array binding signal intensity,AgNbp2,≤ 0
same,SPOT peptide array binding signal intensity,AgRvs167,2
same,SPOT peptide array binding signal intensity,AgSho1,99.5
same,SPOT peptide array binding signal intensity,AgSla1-D1-D2,15.5
same,SPOT peptide array binding signal intensity,AgSla1-D3,5.5
same,SPOT peptide array binding signal intensity,CaAbp1-D1,126
same,SPOT peptide array binding signal intensity,CaAbp1-D2,30
same,SPOT peptide array binding signal intensity,CaBbc1,≤ 0
same,SPOT peptide array binding signal intensity,CaBem1-D1,≤ 0
same,SPOT peptide array binding signal intensity,CaBzz1-D1,≤ 0
same,SPOT peptide array binding signal intensity,CaBzz1-D2,17.8
same,SPOT peptide array binding signal intensity,CaCyk3,≤ 0
same,SPOT peptide array binding signal intensity,CaFus1,970
same,SPOT peptide array binding signal intensity,CaHof1,0.5
same,SPOT peptide array binding signal intensity,CaHse1,81
same,SPOT peptide array binding signal intensity,CaLsb1,0.5
same,SPOT peptide array binding signal intensity,CaLsb4,≤ 0
same,SPOT peptide array binding signal intensity,CaMyo5,7
same,SPOT peptide array binding signal intensity,CaNbp2,286
same,SPOT peptide array binding signal intensity,CaRvs167,6.33
same,SPOT peptide array binding signal intensity,CaRvs167-3,31.5
same,SPOT peptide array binding signal intensity,CaSho1,340
same,SPOT peptide array binding signal intensity,CaSla1-D1-D2,≤ 0
same,SPOT peptide array binding signal intensity,CaSla1-D3,1
same,SPOT peptide array binding signal intensity,ScAbp1,66.5
same,SPOT peptide array binding signal intensity,ScBbc1,≤ 0
same,SPOT peptide array binding signal intensity,ScBem1-D1,27
same,SPOT peptide array binding signal intensity,ScBzz1-D1,21
same,SPOT peptide array binding signal intensity,ScBzz1-D2,18
same,SPOT peptide array binding signal intensity,ScCyk3,105
same,SPOT peptide array binding signal intensity,ScFus1,308
same,SPOT peptide array binding signal intensity,ScHof1,3
same,SPOT peptide array binding signal intensity,ScHse1,2620
same,SPOT peptide array binding signal intensity,ScLsb1,1
same,SPOT peptide array binding signal intensity,ScLsb2,2
same,SPOT peptide array binding signal intensity,ScLsb3,83.5
same,SPOT peptide array binding signal intensity,ScLsb4,1
same,SPOT peptide array binding signal intensity,ScMyo3,2
same,SPOT peptide array binding signal intensity,ScMyo5,4.5
same,SPOT peptide array binding signal intensity,ScNbp2,35.5
same,SPOT peptide array binding signal intensity,ScPex13,3.5
same,SPOT peptide array binding signal intensity,ScRvs167,16.2
same,SPOT peptide array binding signal intensity,ScSho1,1040
same,SPOT peptide array binding signal intensity,ScSla1-D1-D2,35.5
same,SPOT peptide array binding signal intensity,ScSla1-D3,0.5
same,SPOT peptide array binding signal intensity,SpAbp1-D1,21
same,SPOT peptide array binding signal intensity,SpBbc1,1
same,SPOT peptide array binding signal intensity,SpBzz1-D1,17.5
same,SPOT peptide array binding signal intensity,SpBzz1-D2,0.5
same,SPOT peptide array binding signal intensity,SpCyk3,7
same,SPOT peptide array binding signal intensity,SpHof1,283
same,SPOT peptide array binding signal intensity,SpHof1-2,88
same,SPOT peptide array binding signal intensity,SpHof1-3,1360
same,SPOT peptide array binding signal intensity,SpHse1,2380
same,SPOT peptide array binding signal intensity,SpLsb1,≤ 0
same,SPOT peptide array binding signal intensity,SpLsb4,23
same,SPOT peptide array binding signal intensity,SpMyo1,7.25
same,SPOT peptide array binding signal intensity,SpNbp2,44
same,SPOT peptide array binding signal intensity,SpPex13,5
same,SPOT peptide array binding signal intensity,SpRvs167,19.3
same,SPOT peptide array binding signal intensity,SpSla1-D1-D2,0.5
same,SPOT peptide array binding signal intensity,SpSla1-D3,3
